Test results as given in PubChem BioAssay (Tox21).
Results filed as inconclusive are left out. Calls of active or inactive are those of the source. Unless noted, the call rests on the fitted dose curve; in most records, active means well fitted curve in the direction sought with a large enough effect in the repeat runs; inconclusive means weak or mixed curves; inactive means no such curve, though single readings can be large; an effect the other way counts as inactive or inconclusive.

What was measured:
[1] = molecular target: Thyrotropin receptor (Homo sapiens) (UniProt P16473); test: qHTS assay to identify small molecule agonists of the thyroid stimulating hormone receptor (TSHR) signaling pathway (AID 1224843; calls by dose curve; further: nearly all actives have a fitted effect of over 45% in size)
Outline: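 A cell-based cAMP HTRF format was run in TSHR-transfected HEK293 cells, 800 per well. Treatment: 30 min, room temperature. Detection: 1 h with labelled cAMP and anti-cAMP cryptate. Concentration-response over 15 points, three replicates.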

[2] = qHTS assay to identify small molecule agonists of the hypoxia (HIF-1) signaling pathway - cell viability counter screen (AID 1224844; calls by dose curve; further: nearly all actives have a fitted effect of over 50% in size; further: potency means the concentration at half of the fitted maximal effect)
Outline: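 Same wells as the HIF-1 reporter screen; ME-180 cells carrying HRE-bla, 17 hr treatment at 37C; CellTiter-Glo luminescence read after 30 min at room temperature.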

[3] = qHTS assay to identify small molecule agonists of H2AX (AID 1224845; active means well fitted activation curve with a large enough effect in the signal ratio in the repeat runs, not every such curve was filed as active; the % refers to the signal ratio; further: potency means the concentration at half of the fitted maximal effect)
Outline: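 Phospho-H2AX Ser139 measured by HTRF (ex 320 nm; em 665 and 620 nm) after 24 hr antibody incubation. Compounds, 15 concentrations, 0.76% DMSO, were applied to CHO-K1 cells for 3hr at 37C before lysis.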

[4] = qHTS assay to identify small molecule agonists of H2AX - cell viability counter screen (AID 1224847; calls by dose curve; further: top concentration of the series differs between compounds; nearly all actives have a fitted effect of over 30% in size)
Outline: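 Compounds tested at 15 concentrations were incubated 3 hr at 37C with wild-type CHO-K1 cells; cellular ATP-based luminescence (CellTiter-Glo) indicated viability.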

[5] = qHTS RealTime-Glo MT Cell Viability Assay in HepG2 cells - 24 hour (AID 1224867); further: nearly all actives have a fitted effect of over 50% in size
Outline: (§1)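 Cell number in HepG2 cultures estimated from NanoLuc luminescence generated by metabolic reduction of a prosubstrate by living cells. The homogeneous, nonlytic format allowed repeated reads at 0, 8, 16, 24, 32 and 40 h of compound exposure.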

[6] = qHTS RealTime-Glo MT Cell Viability Assay in HEK293 cells - 32 hour (AID 1224868); further: nearly all actives have a fitted effect of over 50% in size; further: potency means the concentration at half of the fitted maximal effect; on activity change, negative = cytotoxic: top concentration of the series differs between compounds
Outline: (§2)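 Homogeneous bioluminescent viability format in HEK293 cells (600 cells/well). Following 5 h at 37 C/5% CO2, 23 nL compound was pintooled; the signal was measured repeatedly during 40 h incubation.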

[7] = A CellTox Green Cytotoxicity Assay to monitor cytotoxicity in HEK293 cells - 0 hour (AID 1224869); further: nearly all actives have a fitted effect of over 50% in size
Outline: (§3)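 Homogeneous no-lysis format: HEK293 cell suspension mixed with CellTox Green reagent, seeded, incubated 5 h at 37 C/5% CO2, then dosed by pintool with compound in DMSO.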

[8] = qHTS RealTime-Glo MT Cell Viability Assay in HepG2 cells - 40 hour (AID 1224870); further: nearly all actives have a fitted effect of over 50% in size
Outline: (§4)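 Real-time viability: cells seeded at 600 per well together with NanoLuc and cell-permeant prosubstrate, compounds added after 5 h incubation. Luminescence tracked at 0, 8, 16, 24, 32 and 40 h of exposure.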

[9] = A CellTox Green Cytotoxicity Assay to monitor cytotoxicity in HEK293 cells - 40 hour (AID 1224871); further: nearly all actives have a fitted effect of over 45% in size
Outline: as §3

[10] = qHTS RealTime-Glo MT Cell Viability Assay in HEK293 cells - 16 hour (AID 1224872); further: nearly all actives have a fitted effect of over 50% in size; further: potency means the concentration at half of the fitted maximal effect; on activity change, negative = cytotoxicity: top concentration of the series differs between compounds
Outline: as §2

[11] = qHTS RealTime-Glo MT Cell Viability Assay in HepG2 cells - 8 hour (AID 1224873); further: nearly all actives have a fitted effect of over 55% in size
Outline: as §4

[12] = qHTS RealTime-Glo MT Cell Viability Assay in HEK293 cells - 40 hour (AID 1224874); conditions: RealTime-Glo luminescence; max response: active compounds read low; further: nearly all actives have a fitted effect of over 50% in size; further: potency means the concentration at half of the fitted maximal effect
Outline: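 Measured as luminescence from the same continuously cultured HEK293 wells at successive time points (0, 8, 16, 24, 32, 40 h) after compound addition. Reagent present from seeding; dosing at 5 h; incubation 37 C.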

[13] = A CellTox Green Cytotoxicity Assay to monitor cytotoxicity in HEK293 cells - 24 hour (AID 1224875); further: nearly all actives have a fitted effect of over 45% in size; further: potency means the concentration at half of the fitted maximal effect
Outline: as §3

[14] = A CellTox Green Cytotoxicity Assay to monitor cytotoxicity in HepG2 cells - 16 hour (AID 1224876); further: nearly all actives have a fitted effect of over 45% in size; further: potency means the concentration at half of the fitted maximal effect
Outline: (§5)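 Fluorescent DNA-binding dye, 600 HepG2 cells/well, 5 h preincubation then compound in DMSO; same plates read at 0–40 h, 37 C.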

[15] = qHTS RealTime-Glo MT Cell Viability Assay in HepG2 cells - 32 hour (AID 1224877); further: nearly all actives have a fitted effect of over 55% in size
Outline: as §1

[16] = A CellTox Green Cytotoxicity Assay to monitor cytotoxicity in HepG2 cells - 24 hour (AID 1224878); further: nearly all actives have a fitted effect of over 45% in size; further: potency means the concentration at half of the fitted maximal effect
Outline: as §5

[17] = A CellTox Green Cytotoxicity Assay to monitor cytotoxicity in HepG2 cells - 40 hour (AID 1224879); further: nearly all actives have a fitted effect of over 40% in size; further: potency means the concentration at half of the fitted maximal effect
Outline: as §5

[18] = qHTS assay to identify small molecule agonists of the hypoxia (HIF-1) signaling pathway (AID 1224846; active means well fitted activation curve with a large enough effect in the signal ratio in the repeat runs, not every such curve was filed as active; the % refers to the signal ratio)
Outline: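 In ME-180 cells bearing an HRE-bla construct, 17 h treatment with DMSO-dissolved compounds at 37C was followed by CCF4-AM loading to quantify reporter induction.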

[19] = qHTS assay to identify small molecule agonists of the estrogen related receptor (ERR) signaling pathway from Tox21 library (AID 1224849; calls by dose curve; further: nearly all actives have a fitted effect of over 15% in size); conditions: ERR reporter cell line, ONE-Glo luciferase, 18 h; at 92.4 µM (top of the series) unless noted
Outline: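 Reporter cells (ERR, NTP source) treated with Tox21 10K compounds 18 h, 37 C. Readout: ONE-Glo luminescence, 30 min RT.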

[20] = qHTS assay to identify small molecule antagonists of the estrogen related receptor (ERR) signaling pathway from Tox21 library (AID 1224848); further: nearly all actives have a fitted effect of over 50% in size
Outline: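 ERR cell line, 2,000 cells/well. 6 h settle, then compound (DMSO) added; 18 h at 37 C; ONE-Glo luminescence after 30 min RT.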
On the % scale 0 is the no-effect control and ±100 the full control effect.

Thyrotropin receptor (Homo sapiens), sequence (P16473 whole entry, looked up): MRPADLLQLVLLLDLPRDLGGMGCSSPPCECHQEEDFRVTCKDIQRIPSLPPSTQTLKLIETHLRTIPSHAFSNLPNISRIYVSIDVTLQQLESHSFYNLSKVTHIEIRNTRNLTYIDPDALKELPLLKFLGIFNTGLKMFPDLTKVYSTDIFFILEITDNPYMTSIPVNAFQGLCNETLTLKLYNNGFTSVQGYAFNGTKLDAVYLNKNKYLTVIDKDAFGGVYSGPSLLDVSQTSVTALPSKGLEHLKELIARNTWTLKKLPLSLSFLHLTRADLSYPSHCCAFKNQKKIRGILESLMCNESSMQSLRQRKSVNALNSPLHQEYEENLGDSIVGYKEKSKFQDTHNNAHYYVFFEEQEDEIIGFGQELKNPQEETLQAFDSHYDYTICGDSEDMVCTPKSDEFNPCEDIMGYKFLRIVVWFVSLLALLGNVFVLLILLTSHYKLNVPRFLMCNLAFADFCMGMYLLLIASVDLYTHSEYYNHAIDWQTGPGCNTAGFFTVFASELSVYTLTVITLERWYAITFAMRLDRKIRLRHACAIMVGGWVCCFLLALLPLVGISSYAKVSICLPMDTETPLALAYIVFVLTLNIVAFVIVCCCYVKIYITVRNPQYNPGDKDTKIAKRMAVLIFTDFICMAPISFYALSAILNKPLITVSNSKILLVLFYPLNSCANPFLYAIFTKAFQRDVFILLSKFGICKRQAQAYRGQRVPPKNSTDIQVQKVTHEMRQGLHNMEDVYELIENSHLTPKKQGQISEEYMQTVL

COc1cc(N)c(Cl)cc1C(=O)NC1CCN(Cc2ccccc2)CC1
active: Potency [6] 19 µM | Potency [10] 19 µM | Potency [12] 19 µM
inactive: Potency [1] | Potency [2] | Potency [3] | Potency [4] | Potency [5] | Potency [7] | Potency [8] | Potency [9] | outcome [11] | Potency [13] | Potency [14] | Potency [15] | Potency [16] | Potency [17]

CN(C)C(=O)NC1(c2ccccc2)CCN(CCC[C@]2(c3ccc(Cl)c(Cl)c3)CCCN(C(=O)c3ccccc3)C2)CC1
inactive: activation [1] -9.82% [at 19 µM] | activity change, negative = cytotoxicity [2] -18.7% [at 15.8 µM] | activation (H2AX phosphorylation) [3] 5.48% [at 31.6 µM] | activation [18] 0.323% [at 15.8 µM] | activity change, negative = cytotoxicity [4] -0.817% [at 31.6 µM] | activity change, negative = cytotoxicity [5] -9.68% [at 15.8 µM] | cytotoxicity [7] -1.6% [at 15.8 µM] | activity change, negative = cytotoxic [8] -4.9% [at 15.8 µM] | cytotoxicity increase [9] 31% [at 15.8 µM] | viability change, negative = cytotoxic [11] -6.85% [at 15.8 µM] | activity change [13] 4.75% [at 15.8 µM, active compounds read high] | cytotoxicity increase [14] 15.3% [at 15.8 µM] | activity change, negative = cytotoxic [15] -9.2% [at 15.8 µM]

CCCCCCCCCCCCOCCOS(=O)(=O)O
active: Potency [2] 43.6 µM | Potency [13] 24.5 µM | Potency [14] 49 µM | Potency [16] 49 µM | Potency [17] 54.9 µM
inactive: Potency [1] | Potency [3] | Potency [4] | activity change, positive = activation [19] -29.3% | Potency [5] | Potency [7] | Potency [8] | Potency [10] | outcome [11] | Potency [15]

CC(C)C(=O)OC/C=C/c1ccccc1
inactive: Potency [1] | Potency [2] | Potency [3] | Potency [4] | Potency [20] | activity change, positive = activation [19] 4.91% | Potency [5] | Potency [6] | Potency [7] | Potency [9] | Potency [10] | outcome [11] | max response [12] -2.31% | Potency [13] | Potency [14] | Potency [15] | Potency [16] | Potency [17]

C1CCOC1
inactive: Potency [1] | Potency [2] | Potency [3] | Potency [4] | Potency [20] | activity change, positive = activation [19] 1.79% | Potency [5] | Potency [6] | Potency [7] | Potency [8] | Potency [9] | Potency [10] | outcome [11] | max response [12] 0.369% | Potency [13] | Potency [14] | Potency [15] | Potency [16] | Potency [17]

CCN(CCCc1ccccc1)CCCc1ccccc1
inactive: Potency [1] | Potency [2] | Potency [3] | Potency [4] | Potency [20] | activity change, positive = activation [19] -7.88% [at 42.5 µM] | Potency [5] | Potency [8] | Potency [9] | outcome [11] | Potency [13] | Potency [14] | Potency [15] | Potency [16]

CC(C)S
inactive: Potency [1] | Potency [2] | Potency [3] | Potency [4] | Potency [20] | activity change, positive = activation [19] 3.07% | Potency [5] | Potency [6] | Potency [7] | Potency [10] | outcome [11] | max response [12] 0.674% | Potency [13] | Potency [14] | Potency [15] | Potency [16] | Potency [17]

CN1CCN(N)CC1
inactive: Potency [1] | Potency [2] | Potency [3] | Potency [4] | Potency [5] | Potency [6] | Potency [7] | Potency [8] | Potency [9] | Potency [10] | outcome [11] | max response [12] 5.85% | Potency [13] | Potency [14] | Potency [15] | Potency [16] | Potency [17]

O=c1[nH]c(=O)n([C@H]2C[C@H](O)[C@@H](CO)O2)cc1C(F)(F)F
inactive: Potency [1] | Potency [2] | Potency [4] | activity change, positive = activation [19] -26.8% [at 42.5 µM] | Potency [5] | Potency [6] | Potency [7] | Potency [8] | Potency [10] | outcome [11] | max response [12] -15% | Potency [13] | Potency [14] | Potency [15] | Potency [16]
active: Potency [3] 0.196 µM | Potency [17] 19 µM

CCOc1ccc(NC(N)=O)cc1
inactive: Potency [1] | Potency [2] | Potency [3] | Potency [4] | Potency [20] | activity change, positive = activation [19] 1.88% | Potency [5] | Potency [6] | Potency [7] | Potency [8] | Potency [9] | Potency [10] | outcome [11] | max response [12] 4.66% | Potency [13] | Potency [14] | Potency [15] | Potency [16] | Potency [17]

NC(Cc1ccc(F)cc1)C(=O)O (centres undefined)
inactive: activation [1] 1.31% [at 8.39 µM] | activity change, negative = cytotoxicity [2] 1.08% [at 6.97 µM] | activation (H2AX phosphorylation) [3] -2.92% [at 14 µM] | activity change, negative = cytotoxicity [4] 0.454% [at 14 µM] | activity, negative = inhibition [20] 1.15% [at 8.39 µM] | activity change, positive = activation [19] 0.59% [at 8.39 µM] | activity change, negative = cytotoxicity [5] -1.43% [at 6.97 µM] | activity change, negative = cytotoxic [6] -0.0847% [at 6.97 µM] | activity change, negative = cytotoxic [8] -10.7% [at 6.97 µM] | cytotoxicity increase [9] 10% [at 6.97 µM] | activity change, negative = cytotoxicity [10] 1.36% [at 6.97 µM] | viability change, negative = cytotoxic [11] 1.3% [at 6.97 µM] | max response [12] 2.65% | activity change [13] 11.7% [at 6.97 µM, active compounds read high] | cytotoxicity increase [14] 8.03% [at 6.97 µM] | activity change, negative = cytotoxic [15] -6.06% [at 6.97 µM] | cytotoxicity [16] 7.85% [at 6.97 µM] | cytotoxicity increase [17] 7.77% [at 6.97 µM]

CC(C)(C)c1cccc(O)c1
inactive: Potency [1] | Potency [2] | Potency [3] | Potency [4] | Potency [20] | activity change, positive = activation [19] 1.25% | Potency [5] | Potency [6] | Potency [8] | Potency [9] | Potency [10] | outcome [11] | max response [12] -6.86% | Potency [13] | Potency [14] | Potency [15]

COc1ccccc1N1CCN(CCCNc2cc(=O)n(C)c(=O)n2C)CC1
inactive: Potency [1] | Potency [2] | Potency [3] | Potency [4] | Potency [20] | activity change, positive = activation [19] 3.63% [at 42.5 µM] | Potency [5] | Potency [6] | Potency [7] | Potency [8] | Potency [9] | Potency [10] | outcome [11] | max response [12] -21.2% | Potency [13] | Potency [14] | Potency [15] | Potency [16] | Potency [17]
